According to the supplement of paper PMC8253809:

Assays:
Assay in all cases: growth inhibition (% activity, log2 RLU normalised to DMSO / staurosporine); higher = more growth inhibition
Settings in all cases: 33 µM
DIPGX29 = tested on: DIPGX29 (H3.3 K27M diffuse intrinsic pontine glioma line)
Method in brief: (§1)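 The growth-inhibition value is the median over replicates. pHGG cell lines and H9-derived neural stem cells on Geltrex-coated 384-well plates received approved drugs by pin tool at a single final concentration of about 33 μM, in triplicate, for 7 days at 37 °C, 5% CO2. CellTiter-Glo luminescence was log2-transformed and normalised per plate to % activity between solvent and positive control wells.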

DIPGX37 = tested on: DIPGX37 (H3.3 K27M diffuse intrinsic pontine glioma line)
Method in brief: as §1

DIPGX7 = tested on: DIPGX7 (H3.3 K27M diffuse intrinsic pontine glioma line)
Method in brief: as §1

DIPGX9 = tested on: DIPGX9 (diffuse intrinsic pontine glioma line)
Method in brief: as §1

HGGX39 = tested on: HGGX39 (paediatric high-grade glioma line)
Method in brief: as §1

HGGX6 = tested on: HGGX6 (H3.3 G34R paediatric high-grade glioma line)
Method in brief: as §1

HNSC = tested on: HNSC
Method in brief: as §1

SUDIPGIV = tested on: SUDIPGIV (diffuse intrinsic pontine glioma line)
Method in brief: as §1

SUDIPGVI = tested on: SUDIPGVI (diffuse intrinsic pontine glioma line)
Method in brief: as §1

SUDIPGXIII = tested on: SUDIPGXIII (diffuse intrinsic pontine glioma line)
Method in brief: as §1

Structure (SMILES) | growth inhibition (DIPGX29) | growth inhibition (DIPGX37) | growth inhibition (DIPGX7) | growth inhibition (DIPGX9) | growth inhibition (HGGX39) | growth inhibition (HGGX6) | growth inhibition (HNSC) | growth inhibition (SUDIPGIV) | growth inhibition (SUDIPGVI) | growth inhibition (SUDIPGXIII)
CO/N=C(\C(=O)N[C@@H]1C(=O)N2C(C(=O)O)=C(Cn3ccc(=N)n3CCO)CS[C@H]12)c1csc(N)n1 | -0.673% | 1.46% | 0.0521% | 0.497% | -0.232% | 0.395% | -1.19% | -0.702% | 0.0229% | 1.31%
CN(C)CCCN1c2ccccc2CCc2ccc(Cl)cc21 | 0.798% | 0.768% | 0.947% | 2.88% | 7.81% | 0.658% | 8.46% | 7.66% | 3.07% | 3.28%
CC(C)/N=c1\cc2n(-c3ccc(Cl)cc3)c3ccccc3nc-2cc1Nc1ccc(Cl)cc1 | 12.5% | 10.3% | 11.1% | 5.47% | 10% | 7.37% | 66.1% | 21.9% | 5.83% | 5.35%
CCCCCCCCCC(=O)NC1C(Oc2c3cc4cc2Oc2ccc(cc2Cl)C(OC2OC(CO)C(O)C(O)C2NC(C)=O)C2NC(=O)C(NC(=O)C4NC(=O)C4NC(=O)C(Cc5ccc(c(Cl)c5)O3)NC(=O)C(N)c3ccc(O)c(c3)Oc3cc(O)cc4c3)c3ccc(O)c(c3)-c3c(OC4OC(CO)C(O)C(O)C4O)cc(O)cc3C(C(=O)O)NC2=O)OC(CO)C(O)C1O (stereo not given) | -0.31% | 0.115% | 0.155% | 0.4% | -1.12% | -0.793% | 0.958% | -1.1% | 0.462% | 2.06%
CC[C@@H]1/C=C(\C)C[C@H](C)C[C@H](OC)[C@H]2O[C@@](O)(C(=O)C(=O)N3CCCC[C@H]3C(=O)O[C@H](/C(C)=C/[C@@H]3CC[C@H](Cl)[C@H](OC)C3)[C@H](C)[C@@H](O)CC1=O)[C@H](C)C[C@@H]2OC | 1.37% | 4.05% | 3.83% | 5.36% | 7.81% | 2.73% | 8.07% | 5.69% | 5.28% | 5.19%
CC(N)C12CC3CC(CC(C3)C1)C2 (stereo not given) | -0.149% | 2.59% | 0.357% | 0.266% | 1.62% | 0.391% | 1.01% | 0.585% | -0.365% | -0.4%
COC(=O)C1=CO[C@@H](O)[C@@H]2C(CO)=CC[C@H]12 | -0.243% | 2.53% | -0.199% | 2.66% | -0.158% | 2.23% | -1.1% | -0.3% | -0.83% | 1.32%
Cc1ccc(-n2[nH]c(C)c(N=Nc3cccc(-c4cccc(C(=O)O)c4)c3O)c2=O)cc1C | -2.95% | -1.98% | 0.213% | -1.59% | -1.34% | -2.27% | 13.7% | -2.64% | -2.5% | 1.95%
CN1[C@@H]2CC[C@H]1CC(OC(=O)c1c[nH]c3ccccc13)C2 (stereo not given in full) | 4.79% | 5.76% | 6.41% | 23.4% | 7.53% | 1.59% | 58.8% | 9.21% | 1.15% | 0.619%
CC(C)(Sc1cc(C(C)(C)C)c(O)c(C(C)(C)C)c1)Sc1cc(C(C)(C)C)c(O)c(C(C)(C)C)c1 | -2% | -0.535% | -0.766% | -0.47% | -0.682% | -1.24% | 1.54% | -1.38% | -2.9% | 1.85%
